Experiments:
[1] = target: T1, Aspartate--tRNA(Asp/Asn) ligase (Mycobacterium tuberculosis (strain ATCC 25618 / H37Rv)) (UniProt P9WFW3); assay: Assay for Asp RNA synthetase-1 from Mycobacterium tuberculosis; format: functional; set-up: scale not given: direction of the effect not stated beside the values; conditions: 30 µM; further: in the data most compounds retested in dose-response had high values
T1 sequence (whole entry): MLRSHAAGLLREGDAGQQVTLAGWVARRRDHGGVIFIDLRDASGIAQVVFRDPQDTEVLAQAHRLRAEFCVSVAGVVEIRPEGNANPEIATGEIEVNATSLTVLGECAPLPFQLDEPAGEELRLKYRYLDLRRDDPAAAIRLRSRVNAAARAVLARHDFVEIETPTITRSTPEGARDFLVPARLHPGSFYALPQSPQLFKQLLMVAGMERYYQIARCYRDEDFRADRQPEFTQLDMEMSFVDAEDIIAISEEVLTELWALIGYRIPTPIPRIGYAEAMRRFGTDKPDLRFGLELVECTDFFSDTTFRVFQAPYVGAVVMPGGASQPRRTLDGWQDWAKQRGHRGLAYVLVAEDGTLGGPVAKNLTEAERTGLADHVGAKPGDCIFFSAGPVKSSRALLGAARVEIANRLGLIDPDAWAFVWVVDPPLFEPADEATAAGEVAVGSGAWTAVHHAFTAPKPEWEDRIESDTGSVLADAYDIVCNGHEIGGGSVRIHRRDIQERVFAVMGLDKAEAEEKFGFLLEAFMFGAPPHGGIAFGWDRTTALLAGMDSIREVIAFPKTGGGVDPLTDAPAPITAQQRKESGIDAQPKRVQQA

[2] = target: Shiga toxin 2 (Escherichia coli O157:H7) (UniProt P09385+P09386); assay: E. coli 0.157:H7 Shiga Toxin SOP - stx2 screening assay; format: functional; set-up: scale not given: direction of the effect not stated beside the values; conditions: 30 µM

Row | SMILES | Percent Effect [1] [%] | Percent Effect [2] [%]
1 | O=C(Cc1ccccn1)N1CCC2(CC1)CC(Oc1ccccn1)CO2 (stereo not given) | -3.87 | -3.37
2 | CCCn1nccc1C(=O)N1CCCN(CCCc2ccccc2)CC1 | -3.6 | -14.4
3 | COc1cc(C(=O)N2CCCC(CNS(C)(=O)=O)C2)cc(OC)c1C (stereo not given) | -4.03 | 25.9
4 | NC(=O)C1CN(C(=O)Nc2cc(Cl)cc(Cl)c2)CCO1 (stereo not given) | 1.82 | 8.74
5 | COCC1Cn2nnc(-c3cnn(C)c3)c2CN1Cc1ccc(C)s1 (stereo not given) | 1.73 | -7.17
6 | COCCCN1CC2(CCCCN2C(=O)c2ccsc2)CC1=O (stereo not given) | -3.53 | -5.69
7 | CCCNC(=O)Cn1cc(-c2ccccc2)cn1 | -2.52 | -0.0685
8 | Cc1nn(C)c(N(C)C)c1CNC(C)c1cccc(OC(C)C)c1 (stereo not given) | -3.06 | -5.32
9 | Cc1nc(C(C)(C)NC(=O)Nc2ccccc2)no1 | 0.805 | -0.789
10 | CN(CCc1ccccc1)Cc1cc(C(=O)N2CCN(C)C(=O)C2)no1 | -2.28 | -18.1
11 | CC(Nc1cccc(CN2CCOC2=O)c1)C(=O)NC(N)=O (stereo not given) | -3.68 | -7.19
12 | CCOCC1CC2(CCN(C(=O)c3ccccc3F)CC2)CO1 (stereo not given) | 3.1 | 5.12
13 | CC(=O)c1cccc(OCC(=O)NS(=O)(=O)c2ccc(C)s2)c1 | -3.8 | -7.24
14 | Cc1ccc(NC2CCN(C(=O)c3cccc4ncccc34)CC2)nn1 | 3.98 | -2.02
15 | CNc1cc(C)nc(C2CN(Cc3ccc(C)nc3)CCO2)c1 (stereo not given) | 0.61 | 3.79
16 | CCS(=O)(=O)N1CCOC2(CCCN(c3ccc(C)nn3)C2)C1 (stereo not given) | 3.41 | -15.9
17 | CCS(=O)(=O)N1CCc2c(CN(C)Cc3ccco3)cncc2C1 | -0.0582 | -1.96
18 | Cc1ccc(NC2CCN(C(=O)c3n[nH]c4ccccc34)CC2)nn1 | 0.985 | -18.6
19 | CC(C)CN1CCC(c2nc3c([nH]2)CC(C)(C)CNC3=O)C1 (stereo not given) | 1.44 | -12.2
20 | C[C@H]1CN(Cc2cnn(C)c2)C[C@@]12CCN(Cc1cccnc1)C2=O | -2.89 | -10.2

Reference: ChEMBL document CHEMBL3988442, “University of Dundee, Small-Polar-MMV Screening Library” (2021)
